Source: PubChem (National Center for Advancing Translational Sciences (NCATS))
Only some compounds are listed: those with a hit (about 11% of all), similar ones and a draw of the others.
BAZ2B block: qHTS Assay for Inhibitors of BAZ2B. 360,000 tested, 4.4% active. Potency, µM (highest dose often 114 µM), without a hit: at the highest dose activity change, negative = inhibition, usual class: inhibitors. AID 504333, 2011. AlphaScreen BAZ2B-H3K14Ac peptide displacement. Bromodomain adjacent to zinc finger domain protein 2B (Homo sapiens), Q9UIF8; also: % is scaled to controls: 0 for no effect and ±100 for the full control effect; nearly all actives have a fitted effect of over 60% in size
Target sequence (Q9UIF8 whole entry, looked up, the tested form may be a part): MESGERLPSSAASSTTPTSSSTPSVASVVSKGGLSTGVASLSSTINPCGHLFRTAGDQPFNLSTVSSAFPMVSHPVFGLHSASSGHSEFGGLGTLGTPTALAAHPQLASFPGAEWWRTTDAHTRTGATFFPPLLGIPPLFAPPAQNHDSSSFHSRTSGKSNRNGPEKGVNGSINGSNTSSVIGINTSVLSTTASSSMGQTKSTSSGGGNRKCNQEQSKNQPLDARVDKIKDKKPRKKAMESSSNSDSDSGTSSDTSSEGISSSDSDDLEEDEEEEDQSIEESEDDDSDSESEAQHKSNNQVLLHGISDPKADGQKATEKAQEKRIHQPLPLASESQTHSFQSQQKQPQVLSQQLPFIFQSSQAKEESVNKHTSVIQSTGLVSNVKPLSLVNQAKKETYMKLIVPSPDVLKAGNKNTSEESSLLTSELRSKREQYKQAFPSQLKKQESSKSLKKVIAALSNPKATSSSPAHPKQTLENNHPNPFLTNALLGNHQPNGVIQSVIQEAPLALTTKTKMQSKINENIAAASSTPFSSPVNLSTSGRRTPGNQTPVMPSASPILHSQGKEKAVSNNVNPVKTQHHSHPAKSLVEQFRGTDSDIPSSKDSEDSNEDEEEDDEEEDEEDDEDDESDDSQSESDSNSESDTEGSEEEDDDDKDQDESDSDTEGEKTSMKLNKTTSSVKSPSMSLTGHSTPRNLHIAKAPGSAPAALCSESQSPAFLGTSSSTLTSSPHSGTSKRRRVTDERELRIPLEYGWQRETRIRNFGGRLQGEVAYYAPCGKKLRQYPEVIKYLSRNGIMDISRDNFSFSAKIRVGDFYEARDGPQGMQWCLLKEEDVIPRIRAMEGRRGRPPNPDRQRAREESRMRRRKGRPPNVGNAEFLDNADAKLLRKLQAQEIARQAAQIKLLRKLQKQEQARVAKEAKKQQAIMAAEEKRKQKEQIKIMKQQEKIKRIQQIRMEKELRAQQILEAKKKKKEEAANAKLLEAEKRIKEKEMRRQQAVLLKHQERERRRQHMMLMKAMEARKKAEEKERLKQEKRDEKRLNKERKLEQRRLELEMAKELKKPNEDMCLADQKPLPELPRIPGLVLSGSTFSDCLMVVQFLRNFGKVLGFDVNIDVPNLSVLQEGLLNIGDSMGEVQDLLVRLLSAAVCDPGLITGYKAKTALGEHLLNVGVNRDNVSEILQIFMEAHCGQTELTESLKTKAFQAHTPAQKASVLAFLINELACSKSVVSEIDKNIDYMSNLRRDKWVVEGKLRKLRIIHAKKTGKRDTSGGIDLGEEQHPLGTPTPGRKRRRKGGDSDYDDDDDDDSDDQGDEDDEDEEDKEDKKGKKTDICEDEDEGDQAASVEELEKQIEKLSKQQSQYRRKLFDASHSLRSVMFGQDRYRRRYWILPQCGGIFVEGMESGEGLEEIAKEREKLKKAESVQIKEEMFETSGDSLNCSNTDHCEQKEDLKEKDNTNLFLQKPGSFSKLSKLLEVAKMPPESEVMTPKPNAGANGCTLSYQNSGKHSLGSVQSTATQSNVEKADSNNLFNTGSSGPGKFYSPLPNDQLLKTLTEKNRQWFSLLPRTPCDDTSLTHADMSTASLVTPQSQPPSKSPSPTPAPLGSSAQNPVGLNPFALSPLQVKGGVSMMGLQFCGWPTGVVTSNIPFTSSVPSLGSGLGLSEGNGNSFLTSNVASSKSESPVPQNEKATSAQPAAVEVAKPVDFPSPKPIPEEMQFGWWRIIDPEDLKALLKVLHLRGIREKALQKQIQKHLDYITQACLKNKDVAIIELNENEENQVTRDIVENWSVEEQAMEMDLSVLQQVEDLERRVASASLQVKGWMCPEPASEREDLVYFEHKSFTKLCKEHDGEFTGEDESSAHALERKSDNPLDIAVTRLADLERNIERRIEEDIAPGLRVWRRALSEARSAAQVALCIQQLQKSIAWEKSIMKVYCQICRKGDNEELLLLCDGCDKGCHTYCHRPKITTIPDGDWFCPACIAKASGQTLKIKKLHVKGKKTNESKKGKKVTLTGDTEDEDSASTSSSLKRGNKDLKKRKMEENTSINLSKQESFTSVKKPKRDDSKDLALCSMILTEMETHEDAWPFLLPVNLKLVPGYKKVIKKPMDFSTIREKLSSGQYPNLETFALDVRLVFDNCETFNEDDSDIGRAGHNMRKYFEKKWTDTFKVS
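Inhibition is scored as reduced AlphaScreen emission. The BAZ2B/b-H3(5-23)K14Ac complex (50 nM each) in PBS pH 7.4, 0.01% Tween-20 meets compound (up to 110 uM) for 30 min at RT before bead addition.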
JMJD2A Tudor: qHTS Assay for Inhibitors of JMJD2A-Tudor Domain; Potency, µM (titrated, usually from 114 µM), inactives show at the top dose activity change, negative = inhibition, actives largely listed as inhibitors; AlphaScreen JMJD2A-Tudor / H3K4me3 peptide binding; 390,000 tested, 4.4% active; also: % is scaled to controls: 0 for no effect and ±100 for the full control effect; nearly all actives have a fitted effect of over 50% in size
G9a inh: qHTS Assay for Inhibitors of Histone Lysine Methyltransferase G9a | G9a H3K9 monomethylation, AlphaScreen, 2 h | AID 504332, 2011 | Potency, µM (top dose mostly 102 µM), without a hit: top-dose activity, negative = inhibition, actives largely listed as inhibitors | 350,000 tested, 8.8% active | Histone-lysine N-methyltransferase EHMT2 (Homo sapiens), Q96KQ7; also: % is scaled to controls: 0 for no effect and ±100 for the full control effect; nearly all actives have a fitted effect of over 75% in size
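Chemiluminescent proximity detection of H3K9 monomethylation, read after 10 min bead incubation in the dark. Reaction: 20 nM G9a, 500 nM biotin-H3K9 peptide, 20 uM SAM cofactor, 2 h, room temperature, following 15 min enzyme-compound preincubation.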
PLK1 PBD block: qHTS for Inhibitors of PLK1-PDB (polo-like kinase 1 - polo-box domain): Primary Screen. 360,000 tested, 2.8% active. Plk1 PBD binding of FITC phosphopeptide, fluorescence polarization. Potency, µM, for inactives: max response, negative = inhibition, hits mostly inhibitors. Serine/threonine-protein kinase PLK1 (Homo sapiens), P53350. AID 720504, 2013; also: series mostly up to about 57 µM; % is scaled to controls: 0 for no effect and ±100 for the full control effect; nearly all actives have a fitted effect of over 65% in size
VDR inh: Inhibitors of the vitamin D receptor (VDR): qHTS. Vitamin D3 receptor (Homo sapiens), P11473. VDR-SRC2-3 peptide fluorescence polarization, 2 h. Potency, µM, for the others: max response, negative = inhibition, most hits filed as inhibitors. 400,000 tested, 0.93% active; also: % is scaled to controls: 0 for no effect and ±100 for the full control effect
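Two reagent solutions held at 4 deg C in the dark were dispensed, compounds pinned at 23 nl, and the mixture incubated 2 h at room temperature. Read-out: fluorescence polarization of VDR–SRC2-3 peptide binding.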
HP1b binding inh: HTS for Inhibitors of HP1-beta Chromodomain Interactions with Methylated Histone Tails. Potency, µM (series often up to 114 µM), inactives show at the highest dose activity change, negative = inhibition, hits mostly inhibitors. AlphaScreen HP1-beta / biotin-H3K9me3 peptide binding. Chromobox protein homolog 1 (Homo sapiens), P83916. 390,000 tested, 0.56% active. AID 540317, 2011; also: nearly all actives have a fitted effect of over 70% in size
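AlphaScreen: HP1-beta (50 nM) preformed 30 min with biotin-H3(1-18)K9me3 peptide (50 nM) in PBS pH 7.4, 0.01% Tween-20. Compound added for 30 min at RT, then streptavidin donor/nickel chelate acceptor beads (10 ug/mL) for 30 min.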
An asterisk follows results filed as active; ? = inconclusive; / = no result shown; ! = not active in a repeat; [ ] = another dose, or the depositor's remark. Calls follow the shape of the dose curve; as a rule, active = well fitted curve in the direction sought with a large enough effect; inconclusive = small, poorly fitted or top-dose-only effect, or another doubt; inactive = no such curve, though single readings can be large; an effect the other way counts as inactive or inconclusive. Potency is read from the fitted curve at half-maximal effect.

SMILES	BAZ2B block	JMJD2A Tudor	G9a inh	PLK1 PBD block	VDR inh	HP1b binding inh
CC(=O)Nc1ccc(Nc2nc3ccccc3n3cnnc23)cc1	-13.7%	2.8%	0.0%	4.6%	-5.2%	25.3%
Cc1ccccc1-n1c(-c2cccnc2)n[nH]c1=S	-4.3%	11.2µM*	5.01µM*	-0.8%	-10.0%	38.2%
Cc1ccc(CNC(=O)CNC(=O)[C@@H]2Cc3ccccc3CN2)cc1	?	-9.8%	?	-14.0%	3.1%	46.1%
CC(C)(C)OC(=O)N1CCC(NC(=O)c2[nH]cnc2C(=O)Nc2ccccc2)CC1	-5.8%	-28.7%	2.1%[0.501 µM]	-12.4%	10.1%	39.2%
CCCc1nc2oc(C(=O)c3ccccc3)c(N)c2c2c1COC(C)(C)C2	-3.7%	-0.4%	?	0.5%	11.6%	34.6%
CCCOc1ccc(/C=N/NC(=O)CN2CCCCC2)cc1	-19.1%	-12.9%	-3.8%	-6.1%	-24.4%	3.1%
COc1ccc(NC(=O)c2c(NCc3cccc(OC)c3)sc3c2CCC3)cc1	-5.4%	-28.5%	14.1µM*	/	-15.7%	-5.6%
COc1cc2ncnc(NCc3cccc(F)c3F)c2cc1OC	-4.2%	-9.4%	44.7µM*	-7.1%	-17.6%	49.4%
COc1ccc(C(=O)COC(=O)Cn2nnc3ccccc32)cc1Br	-3.0%	-17.9%	7.6%[12.7 µM]	-12.0%	-0.8%	5.0%
CCCn1c(=O)c2sccc2n2c(CCCC(=O)Nc3ccc(Oc4ccccc4)cc3)nnc12	12.7%	2.2%	12.0%[59 µM]	/	-1.5%	90.2%
O=[N+]([O-])c1cccnc1Sc1n[nH]c(-c2ccc(Cl)cc2)n1	-3.5%	-13.4%	/	-21.5%	-18.2%	21.5%
Cc1ccc(-c2nc3c(c(SCC(=O)N4CCOCC4)n2)Cc2c(CO)cnc(C)c2O3)cc1	?	?	14.1µM*	?	-26.5%	29.6%
COc1cc(OC)c(N(C)C(=O)c2sc3nc4n(c(=O)c3c2C)CCCCC4)cc1Cl	50.1µM*	?	14.1µM*	/	-5.1%	19.9%
CCCC(C(=O)NC1CCCC1)N(Cc1ccccc1Cl)C(=O)c1snc(C(N)=O)c1N (stereo not given)	11.5%	-6.9%	-2.0%[59 µM]	1.4%	2.7%	37.8%
CC(C)N(C(=O)CSc1cn(CC(=O)N2CCCCCC2)c2ccccc12)C(C)C	-12.4%	2.2%	5.2%[59 µM]	/	9.2%	29.2%
CN(C)CCNC(=O)CCCN1C(=O)c2cccnc2Oc2ccc(Cl)cc21	-1.6%	6.3%	-6.2%[59 µM]	/	7.8%	30.5%
O=C(Oc1ccccc1F)c1ccc2c(=O)n3c(nc2c1)CCC3	-1.3%	-11.8%	63.1µM*	-5.2%	-4.1%	17.6%
COc1ccc(-c2ccc(C(c3c(C)[nH][nH]c3=O)c3c(C)[nH][nH]c3=O)o2)c([N+](=O)[O-])c1	39.8µM*	?	3.98µM*	21.2µM*	?	-12.5%
Cc1ccnc(NC(c2ccccc2O)c2oc(CO)cc(=O)c2O)c1 (stereo not given)	?	-16.7%	0.891µM*	?	-12.7%	1.0%
COc1ccc(C(=O)Nc2ccccc2C(=O)NC(C)C)cc1OC	-0.4%	50.1µM*	5.6%[59 µM]	26.7µM*	?	3.5%
Cc1ccc(S(=O)(=O)NN2C(=O)c3ccccc3NC2c2ccccc2F)cc1 (stereo not given)	50.1µM*	-4.9%	6.4%	-5.8%	-7.6%	40.9%
O=C(NCc1ccco1)C1CCN(C(=O)N2CCOc3ccccc32)CC1	3.4%	-7.9%	2.3%[59 µM]	/	13.6%	36.2%
CN[C@@H]1[C@H](O[C@@H]2O[C@H](CO)[C@@H](N)[C@H](O)[C@@H]2O)O[C@H]2C[C@@H](N)[C@@H](O[C@H]3[C@@H](O)[C@H](O)[C@H](N)C[C@@H]3N)O[C@H]2[C@H]1O	/	/	43.0%[21.5 µM]	/	-16.7%	/
COc1cc(Br)c(C(=O)c2nccc3cc(OC)c(OC)cc23)cc1OC	?	44.7µM*	-18.7%	5.97µM*	-18.3%	2.4%
Cc1cc(C(=O)NNC(=S)NCc2ccco2)n(C)n1	5.6%	?	?	21.2µM*	?	?
SMILES	BAZ2B block	JMJD2A Tudor	G9a inh	PLK1 PBD block	VDR inh	HP1b binding inh
Cc1c(C(c2ccc(N(C)C)cc2)c2c(C)n(C)n(-c3ccccc3)c2=O)c(=O)n(-c2ccccc2)n1C	?	-27.5%	50.1µM*	-18.8%	6.4%	?
CCCCC(=O)NC(=S)NNC(=O)CC#N	-12.3%	17.8µM*	?	-15.9%	-1.3%	-23.0%
CN(/N=C/c1cccnc1)c1cnc2ccccc2n1	3.8%	-3.0%	24.9%	-10.0%	-13.2%	55.7%
COc1ccc2[nH]cc(CCNC(=O)c3ccccc3Cl)c2c1	-8.8%	-31.7%	15.9%	-4.8%	1.7%	-23.8%
COc1cc2c(cc1NC(=O)Cc1ccc(C)cc1)oc1ccccc12	-2.9%	-0.7%	9.8%[59 µM]	?	-2.5%	54.3%
COc1cc(C2C3=C(CCCC3=O)Nc3[nH]n(-c4ccccc4)c(=O)c32)ccc1OC(C)=O (stereo not given)	?	-27.3%	44.7µM*	-12.9%	-5.2%	15.0%
Cc1c(CC(=O)NCCCC(=O)O)c(=O)oc2cc3c(cc12)CCC(C)(C)O3	0.4%	?	-7.2%	26.7µM*	?	7.4%
CCn1c(-c2cc(OC)c(OC)c(OC)c2)n[nH]c1=S	-8.2%	7.94µM*	?	0.8%	-9.8%	42.2%
COCOc1cccc(CN2CCC2(C)C(=O)Nc2ccc(C)cc2)c1 (stereo not given)	/	/	/	3.7%	/	/
O=C(CSc1nnc2ccccn12)NC(=O)c1ccccc1	-3.8%	-1.0%	-10.6%[12.7 µM]	-8.3%	2.6%	48.0%
C[C@@]12C=Cc3occc3C1CC[C@@]13C[C@@H](CCC12)[C@@](O)(CO)C3 (stereo not given in full)	/	/	14.1µM*	/	39.8µM*	/
c1ccc(CNc2ccnc(-c3cccnc3)n2)cc1	/	/	1.1%[0.501 µM]	/	39.8µM*	/
Cc1cc(C)cc(NC(=S)Nc2ccccn2)c1	?	-23.9%	-18.7%[59 µM]	-6.3%	-10.3%	15.2%
CCC(O)(c1ccccc1)C(CN1CCOCC1)c1ccccc1 (stereo not given)	-8.2%	-18.5%	-2.3%	-8.6%	10.9%	20.4%
CCOc1cccc2sc(N(Cc3cccnc3)C(=O)c3ccco3)nc12	-0.8%	1.0%	11.2%[59 µM]	/	-1.5%	16.9%
CC1C2CCC(C2)C1OC(=O)c1ccccc1C(=O)O (stereo not given)	/	/	/	-2.1%	/	/
CS(=O)(=O)N1CCc2cc(-c3csc(NC(=O)Cc4ccccc4)n3)ccc21	-14.5%	-23.9%	14.1µM*	-4.3%	-1.1%	13.1%
O=C(Nc1ccc(F)cc1F)c1cc(=O)n(-c2ccccc2)c(=O)[nH]1	-6.4%	-4.8%	10.4%	-4.0%	3.7%	37.7%
